# Results filed as inconclusive are left out. The source made the active and inactive calls. The calls were made as follows, unless noted: active = hit-call score of the fitted dose curve at least 0.9, where 1 is the maximum; inactive = score below 0.9.
# What was measured:
# [1] = CCTE_Shafer_MEA_dev_per_network_spike_spike_percent: CCTE's Neural Network Formation Assay for Percent of Spikes in a Network Spike, Shafer Lab (AID 2284054)
# Method in brief: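 Read-out: percent of spikes falling in a 0.05 s window at network-spike peak, from spontaneous MEA recordings on days 5, 7, 9 and 12; trapezoidal AUC; loss of signal versus DMSO. Rat cortical cultures, compound present throughout.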
# [2] = CCTE_Shafer_MEA_dev_LDH: CCTE's Lactate Dehydrogenase Assay for Cytotoxicity in the Neural Network Formation Assay, Shafer Lab (AID 2284068; active = hit-call score of the fitted dose curve at least 0.9, where 1 is the maximum;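 also: exposure for twelve days from plating with re-dosing on DIV 5 and 9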)
# Method in brief: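 Cytotoxicity companion to network-formation recordings: rat cortical neurons received compound over 12 days of development, re-dosed at DIV 5 and 9 feeds. Viability was inferred from LDH enzyme activity relative to DMSO.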
# [3] = CCTE_Shafer_MEA_dev_AB: CCTE's Alamar Blue Assay for Cytotoxicity in the Neural Network Formation Assay, Shafer Lab (AID 2284083; active = hit-call score of the fitted dose curve at least 0.9, where 1 is the maximum;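 also: twelve days of exposure from plating with re-dosing on DIV 5 and 9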)
# Method in brief: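 Fluorescent resazurin reduction serves as the viability read-out, with DMSO as negative control and baseline. Cells were primary rat cortical neurons grown on MEA plates and dosed from day 0 to day 12, treatment renewed on DIV 5 and 9.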
# [4] = CCTE_Shafer_MEA_dev_mutual_information_norm: CCTE's Neural Network Formation Assay for Mutual Information Normalization, Shafer Lab (AID 2284091);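 as to AC50: mutual information between electrodes summarised as area under curve across four recording days; potency is for a decrease in mutual information relative to DMSO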
# Method in brief: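 Neurons from rat cortex were seeded at 1.5 x 10^5 cells/well onto PEI-coated MEAs in a laminin drop, then exposed to compound from day 0 for twelve days. Network recordings on four days gave mutual information, summarised by AUC relative to DMSO.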
# [5] = CCTE_Shafer_MEA_dev_correlation_coefficient_mean: CCTE's Neural Network Formation Assay for Mean Correlation Coefficient, Shafer Lab (AID 2284093);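 as to AC50: well mean pairwise spike train correlation integrated as AUC over recording days 5 to 12; potency fitted for loss of correlation relative to DMSO vehicle wells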
# Method in brief: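 Read-out: well-mean correlation coefficient of spike trains between electrode pairs, collapsed over four recording days as trapezoidal area-under-the-curve. Developing rat cortical neuron networks grown on MEAs received test chemical continuously from plating.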
# [6] = CCTE_Shafer_MEA_acute_AB: CCTE's Alamar Blue Assay for Cytotoxicity in the Neural Acute Assay, Shafer Lab (AID 2284069; active = hit-call score of the fitted dose curve at least 0.9, where 1 is the maximum;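 also: active compounds lower the viability signal compared with DMSO wells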)
# Method in brief: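 Metabolic activity in chemically exposed rat cortical neurons (MEA cultures, day 13/15 post-plating) measured via CellTiter Blue resazurin reduction, 544/590 nm fluorescence; fitted relative to DMSO, with signal loss indicating reduced viability.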
# [7] = CCTE_Shafer_MEA_acute_LDH: CCTE's Lactate Dehydrogenase Assay for Cytotoxicity in the Neural Acute Assay, Shafer Lab (AID 2284086; active = hit-call score of the fitted dose curve at least 0.9, where 1 is the maximum;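 also: active means LDH release rises above DMSO vehicle level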)
# Method in brief: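 LDH absorbance at 490 nm in medium taken right after 40-min compound exposure; rat primary cortical neuron networks on MEA plates, days post-plating 13 or 15. Increase over DMSO baseline scored as cytotoxicity.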
# [8] = IUF_NPC1b_proliferation_BrdU_72hr: Leibniz Research Institute for Environmental Medicine (IUF) 72-hour Neural Progenitor Cell Bromodeoxyuridine (BrdU) Proliferation Assay (NPC1b) (AID 2284207)
# Method in brief: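 Luminescent BrdU ELISA measured DNA synthesis during the last 16 h of a 72 h exposure of primary human neural progenitor spheres grown with EGF and FGF. Signal was fitted relative to DMSO controls.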
# [9] = IUF_NPC1a_proliferation_area_72hr: Leibniz Research Institute for Environmental Medicine (IUF) 72-hour Neural Progenitor Cell Proliferation Area Assay (NPC1a) (AID 2284208)
# Method in brief: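 Proliferation read as increase in sphere area by phase-contrast imaging over 72 h continuous compound exposure (no renewal) of hNPC spheres grown with EGF/FGF at 37C, 5% CO2. Growth-factor withdrawal served as positive control; DMSO as baseline.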
# [10] = IUF_NPC1_viability_72hr: Viability Assessment at 72 hours in the Leibniz Research Institute for Environmental Medicine (IUF) Neural Progenitor Cell Proliferation Assay (NPC1) (AID 2284209)
# Method in brief: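 Alamar blue fluorescence (RFU) after 72 h exposure, normalized to DMSO baseline. hNPC spheres from GW 16-19 fetal cortex, single sphere per well in growth-factor medium; no compound renewal.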
# [11] = CCTE_Mundy_HCI_Cortical_Synap_Neur_Matur_NeuriteSpotCountPerNeuriteLength: CCTE's Synaptogenesis and Neurite Maturation Assay in rat cortical cells for Neurite Spot Count per Neurite Length, Mundy Lab (AID 2284210)
# Method in brief: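 Read-out: synaptophysin puncta counted along MAP2-stained neurites, normalised to neurite length, by automated high-content imaging. Rat cortical cells; AraC DIV 5; chemical dosing DIV 7; termination DIV 12. DMSO baseline.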
# [12] = CCTE_Mundy_HCI_Cortical_NOG_NeuriteCount: CCTE's Neurite Outgrowth Assay in rat cortical cells for Neurite Count, Mundy Lab (AID 2284212);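 also: cells fixed about two days after chemical exposure began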
# Method in brief: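 Rat cortical primary cells; compound added 2 h post-plating, 1/10 dilution of working solution. Anti-betaIII-tubulin/AF488 ICC; ArrayScan neurite count vs DMSO.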
# [13] = CCTE_Mundy_HCI_Cortical_NOG_NeuriteLength: CCTE's Neurite Outgrowth Assay in rat cortical cells for Neurite Length, Mundy Lab (AID 2284213)
# Method in brief: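 First, rat primary cortical cells were plated and, 2 h later, given test chemical as a 1/10 dilution. Finally, βIII-tubulin immunostaining enabled automated imaging of neurite length.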
# [14] = CCTE_Mundy_HCI_Cortical_Synap_Neur_Matur_NeuriteLength: CCTE's Synaptogenesis and Neurite Maturation Assay in rat cortical cells for Neurite Length, Mundy Lab (AID 2284214)
# Method in brief: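 Read-out: high-content imaging of MAP2-labelled neurites, with synaptophysin and Hoechst co-stain, in rat cortical cultures fixed at DIV 12. Activity fitted in positive direction relative to DMSO baseline.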
# [15] = system: DIO3 (gene 1735); experiment: CCTE_GLTED_hDIO3: CCTE's human Deiodinase 3 (DIO3) Inhibition Assay, Great Lakes Toxicology and Ecology Division (GLTED) Lab (AID 2284055; active = hit-call score of the fitted dose curve at least 0.9, where 1 is the maximum;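 also: potency is for inhibition seen as loss of released iodide signal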)
# Method in brief: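 hDIO3 (adenovirus-expressed) + test chemical, 3 h incubation; free iodide quantified by Sandell-Kolthoff reaction, absorbance read-out. DMSO negative control, n=3.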
smiles,measurement,setting,value
O=P(O)(O)CCC(F)(F)C(F)(F)C(F)(F)C(F)(F)C(F)(F)C(F)(F)F,outcome,[1],inactive
same,outcome,[2],inactive
same,outcome,[3],inactive
same,outcome,[4],inactive
same,outcome,[5],inactive
O=P(O)(O)CCC(F)(F)C(F)(F)C(F)(F)C(F)(F)C(F)(F)C(F)(F)C(F)(F)C(F)(F)F,AC50,[1],5.38 µM (active)
same,AC50,[2],8.87 µM (active)
same,AC50,[3],8.79 µM (active)
same,AC50,[4],4.31 µM (active)
same,AC50,[5],6.27 µM (active)
N=C(N)c1ccc(OCCCCCOc2ccc(C(=N)N)cc2)cc1,outcome,[6],inactive
same,outcome,[7],inactive
O=C1NS(=O)(=O)c2ccccc21,outcome,[1],inactive
same,outcome,[2],inactive
same,outcome,[7],inactive
same,outcome,[4],inactive
same,outcome,[5],inactive
same,outcome,[8],inactive
same,outcome,[9],inactive
same,outcome,[10],inactive
same,outcome,[11],inactive
same,outcome,[12],inactive
same,outcome,[13],inactive
same,outcome,[14],inactive
CN(CCO)S(=O)(=O)C(F)(F)C(F)(F)C(F)(F)C(F)(F)C(F)(F)C(F)(F)C(F)(F)C(F)(F)F,outcome,[1],inactive
same,outcome,[4],inactive
same,outcome,[5],inactive
CCCCCCCCCC=CCC1CC(=O)OC1=O (stereo not drawn),AC50,[15],27.2 µM (active)
O=C(F)C(F)(F)C(F)(F)C(F)(F)C(F)F,outcome,[1],inactive
same,outcome,[3],inactive
same,outcome,[4],inactive
same,outcome,[5],inactive
O=CC(F)(F)C(F)(F)C(F)(F)C(F)F,outcome,[1],inactive
same,outcome,[4],inactive
same,outcome,[5],inactive
CN(C)CCOC(c1ccccc1)c1ccccc1,AC50,[1],14 µM (active)
same,outcome,[6],inactive
same,outcome,[3],inactive
same,outcome,[7],inactive
same,outcome,[4],inactive
same,AC50,[5],15.5 µM (active)
CCCCCCCCCCCC,AC50,[15],22.7 µM (active)
same,outcome,[7],inactive
O=C(CC(=O)C(F)(F)C(F)(F)C(F)(F)F)c1cccs1,AC50,[1],3.48 µM (active)
same,AC50,[2],8.63 µM (active)
same,AC50,[3],9.02 µM (active)
same,outcome,[4],inactive
same,AC50,[5],7.75 µM (active)

# From PubChem BioAssay (EPA / NIEHS)
